Laboratory results as given in PubChem BioAssay (NCATS).
Unmarked numbers belong to inactive results. The call rests on the fitted dose curve; in most records, active means well fitted curve in the direction sought with a large enough effect; inconclusive means small, poorly fitted or top-dose-only effect, or another doubt; inactive means no such curve, though single readings can be large or run the other way. Inconclusive results are not listed.

Test system: not listed separately
Test: HepG2 viability counterscreen (readout 2: ATP content) against the NCATS DSHEA and TCM libraries (AID 1794840);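 further: HepG2 cells exposed to substances for about 24 h; 0% is about no effect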
Details: ATP content luminescence; series mostly up to 27.3 µM; activity change, negative = cytotoxic: at the top concentration
Text: Assay Development and Screening Technology Laboratory (ADST)
National Center for Advancing Translational Sciences (NCATS), Rockville, MD
National Institute of Health (NIH), Bethesda, Maryland
Dietary Supplements and Natural Products have minor oversight of their safety and efficacy. We assembled a collection of Dietary Supplements and Natural Products (DSNP) as well as Traditional Chinese Medicinal (TCM) Plant extracts, which were screened against an in vitro panel of assays, including a liver cytochrome p450 enzyme panel, CAR/PXR signaling pathways, and P-gp transporter assays, to assess their activity. This pipeline facilitated the interrogation of Natural Product-Drug Interaction (NaPDI) through prominent metabolizing pathways. In addition, we compared the activity profiles of the DSNP/TCM substances with those of an approved drug collection. Many of the approved drugs have well-annotated mechanisms of action (MOA) while the MOAs for most of the DSNP and TCM samples remain unknown. Based on the premise that compounds with similar activity profiles tend to share similar targets or MOA, we clustered the library activity profiles to identify overlap with the NCATS Pharmaceutical Collection to predict the MOAs of the DSNP/TCM substances. Overall, we highlight four significant bioactivity profiles (measured by p-values) as examples of this prediction. In addition, to assess broad cytotoxicity, we employed screening against a HepG2 cell line.
To this end, we profiled both collections for potential CAR and/or PXR activity, employing a previously published 1536-well qHTS assay. […]
7; Read 1; Fluorescence; EnVision plate reader excitation 380 nm, emission 510 nm. […]
11; Read 2; Luminescence; ViewLux plate reader. […]
7. After incubation, plates were read for fluorescence intensity (Ex/Em = 380 nm/510 nm) on an EnVision detector (PerkinElmer, Shelton, Connecticut).
8. Once the detection for fluorescence was completed, plates were dispensed with 3 uL of CellTiter-Glo (Promega, Madison, WI). […]
11. Plates were then read for luminescence intensity on a ViewLux detector. […]

Structure (SMILES) | activity change, negative = cytotoxic [%]
O=C(O)c1cc(O)c(O)c(O)c1 | -3.81
CCCCCCCCCCCCCCCCCC(=O)O | 0.201
C[S+](CC[C@H](N)C(=O)O)C[C@H]1O[C@@H](n2cnc3c(N)ncnc32)[C@H](O)[C@@H]1O (some centres not stated) | -3.49

Test system: not listed separately
Test: HepG2 viability counterscreen (readout 1: protease activity) against the NCATS DSHEA and TCM libraries (AID 1794841);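 further: cells exposed to compounds for about 24 h before the protease read; 0% is about no effect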
Details: qHTS concentration series; series mostly up to 27.3 µM; activity change, negative = inhibition: at the top concentration
Outline: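 1,000 HepG2 cells/well, 4 h attach; compounds ~24 h, 37C/5% CO2. Readout 1: GF-AFC 25 uM final, 30 min, fluorescence 380/510 nm. Readout 2: CellTiter-Glo, 30 min RT, luminescence.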

Structure (SMILES) | activity change, negative = inhibition [%]
O=C(O)c1cc(O)c(O)c(O)c1 | 1.19
CCCCCCCCCCCCCCCCCC(=O)O | -1.8
C[S+](CC[C@H](N)C(=O)O)C[C@H]1O[C@@H](n2cnc3c(N)ncnc32)[C@H](O)[C@@H]1O (some centres not stated) | 17.9

Molecular target: Metallo-beta-lactamase type 2 (Klebsiella pneumoniae) (UniProt C7C422)
Sequence (C7C422 whole entry, looked up): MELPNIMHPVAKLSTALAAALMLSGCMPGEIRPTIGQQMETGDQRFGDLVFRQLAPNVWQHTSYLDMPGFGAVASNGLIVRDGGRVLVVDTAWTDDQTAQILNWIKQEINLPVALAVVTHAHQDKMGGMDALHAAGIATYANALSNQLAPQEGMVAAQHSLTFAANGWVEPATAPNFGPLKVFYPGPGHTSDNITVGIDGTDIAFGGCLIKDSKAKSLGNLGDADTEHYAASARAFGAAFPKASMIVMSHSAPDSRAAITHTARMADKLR
Test: qHTS to identify inhibitors of the New Delhi Metallo-beta-lactamase (NDM): assay validation screen against the NCATS LOPAC Collection (AID 1794843); further: on the % scale 0 is the no-effect control and ±100 the full control effect
Details: NDM-1 enzyme, nitrocefin hydrolysis, absorbance 485 nm; series mostly up to 38.4 µM; activity change, negative = inhibition: at the top concentration
Outline: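 Absorbance at 485 nm from nitrocefin turnover (50 uM solution added), read at plateau, gives the read-out. Compounds in DMSO were incubated first with 2 nM final NDM-1 in pH 7.0 HEPES buffer containing 1 uM ZnSO4 and 0.01% Tween20.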

Structure (SMILES) | activity change, negative = inhibition [%]
CO/N=C(\C(=O)N[C@@H]1C(=O)N2C(C(=O)O)=C(COC(C)=O)CS[C@H]12)c1csc(N)n1 | -2.07
Nc1nc(Cl)nc2c1ncn2[C@@H]1O[C@H](CO)[C@@H](O)[C@H]1O | -7.12
Nc1nc(Nc2ccccc2)nc2c1ncn2[C@@H]1O[C@H](CO)[C@@H](O)[C@H]1O | -4.88
NC[C@@H]1O[C@H](C23CC4CC(CC(C4)C2)C3)Cc2c1ccc(O)c2O | 1.02
Cn1cc(C2=C(c3ccc(Cl)cc3Cl)C(=O)NC2=O)c2ccccc21 | -6.58
CN(C)C(N)=NCCC[C@H](N)C(=O)O | -19
O=C(c1cc(O)c(O)c([N+](=O)[O-])c1)c1ccccc1F | 12.2
CN1CCc2cc(NC(=O)Nc3cccnc3)ccc21 | -18.2
COc1cccc(OC)c1OCCNCC1COc2ccccc2O1 (configuration not stated) | 3.86
COc1cccc(C(=O)NCCN2CCN(c3ccc(Cl)cc3)CC2)c1 | -0.246
CN(C)c1nc(N)c(C(=O)N=C(N)N)nc1Cl | 4.64
COc1cc(SC)ccc1C(=O)N1CCC(Cc2ccccc2)CC1 | 0.498
Brc1cc2c(cc1[C@H]1Nc3ccccc3[C@H]3C=CC[C@H]31)OCO2 | 11.7
N=c1ccn2c(n1)O[C@H]1[C@H](O)[C@@H](CO)O[C@H]12 | -1.11
NCC1OC(O[C@H]2[C@H](O)[C@@H](OC3C(O)C(N)CC(N)C3OC3OC(CO)C(O)C(O)C3N)O[C@@H]2CO)C(N)C(O)C1O (some centres not stated) | -7.3
CN1CCc2cccc3c2C1Cc1ccc(O)c(O)c1-3 (configuration not stated) | -3.32

Structure (SMILES) | activity change, negative = inhibition [%]
O=C(CCSCc1ccco1)NNC(=O)N1Cc2ccccc2Oc2ccc(Cl)cc21 | -3.91
COc1ccc(-c2cc(=O)c3c(O)c(OC)c(OC)cc3o2)cc1O | 3.73
CCCC(CCC)C(=O)OC1CC2CCC(C1)[N+]2(C)C (configuration not stated) | 2.53
COc1ccc(C(=O)/C(Cc2cc(OC)c(OC)c(OC)c2)=C(\C(=O)O)c2ccc3c(c2)OCO3)cc1 | -7.18
CC1OC1P(=O)(O)O (configuration not stated) | 0.0495
S=c1[nH]c(-c2ccccc2)cn1-c1ccccc1 | -10.2
OC[C@H]1O[C@@H](n2cnc3c(NC4CCCC4)ncnc32)[C@H](O)[C@@H]1O | 2.41
CC[C@H]1OC(=O)[C@H](C)C(O[C@H]2C[C@@](C)(OC)[C@@H](O)[C@H](C)O2)[C@H](C)[C@@H](OC2O[C@H](C)C[C@H](N(C)C)[C@H]2O)[C@](C)(O)C[C@@H](C)CN(C)[C@H](C)[C@@H](O)[C@]1(C)O (some centres not stated) | 7.47
CNCC[C@H](Oc1ccc(C(F)(F)F)cc1)c1ccccc1 | -1.29
Nc1nc2ccc(Cl)cc2n2c(-c3ccccc3)nnc12 | -1.49
O=S(=O)(c1cccc2c(I)cccc12)N1CCCNCC1 | -6.29
COc1ccc(NC(=O)/C=C/c2ccc(Cl)cc2)cc1 | -14
CN[C@H](CC(C)C)C(=O)N[C@H]1C(=O)N[C@@H](CC(N)=O)C(=O)N[C@H]2C(=O)N[C@H]3C(=O)N[C@H](C(=O)N[C@H](C(=O)O)c4cc(O)cc(O)c4-c4cc3ccc4O)[C@H](O)c3ccc(c(Cl)c3)Oc3cc2cc(c3O[C@@H]2O[C@H](CO)[C@@H](O)[C@H](O)[C@H]2O[C@H]2C[C@](C)(N)[C@H](O)[C@H](C)O2)Oc2ccc(cc2Cl)[C@H]1O | 1.1
COc1ccccc1CNCCCCCCNCCCCCCCCNCCCCCCNCc1ccccc1OC | -12.5
CCN(CC)c1ncnc2c1ncn2[C@@H]1O[C@H](COP(=O)(O)OP(=O)(O)C(Br)(Br)P(=O)(O)O)[C@@H](O)[C@H]1O | -19.1
